# Results as given in article PMC12136788.
# Substitutions are numbered along the chain they refer to. Over roughly 24,000 sequences, “enrichment r” has its median near 0.99; the highest 2% begin near 3.7. This is one part of a sample in which the highest values are shown more often than they occur.
# B1: chr2:160855017:160855018:-_ENSMUSG00000057133_ENSMUST00000039782|mus_mus|FALSE|FALSE (ssRNA)
# RNA: GGGAGUUCUACAGUCCGACGAUCAUCCUUUUCCAGUUCUUCCAUUGUGGCCCAUUUACAAUGUAAAUAGGAAAAAUUUCUAUACUUAACGUAGAAAAGCUCUAGGUCGAAUGGAGGUUCUCCUGGGUGAACCUCCUGGACAGUCAACAGAGGAUUGAGCAUCA
# B2: chr7:150915252:150915253:-_ENSG00000033050_ENST00000287844|hu_mus|FALSE|FALSE (ssRNA)
# RNA: GGGAGUUCUACAGUCCGACGAUCCUUCCCUGCUCCAUUGGGUCCUACCAGAGCCACUCGUGUGUCAAGAUCAAUACCAAAUUCUAGAUUAUUGUAGAUGCAAGGCCCGUCUUUCGUAUAUUUGAAGCUCACGUUCUGCACCAUCAACAGAGGAUUGAGCAUCA
# B3: chr2:78753848:78753849:+_ENSMUSG00000027011_ENSMUST00000028398|mus_mus|FALSE|FALSE (ssRNA)
# RNA: GGGAGUUCUACAGUCCGACGAUCGUUAUCUCCUUUAGGCCCAGCACUGCAGUUAGGAGGAGGAUCAAGGGUUAUCUCUGCUAGCUCCUUCUGAAUUCUUUUAGCACUAGUGGAUAACUUAGCAGUCGUUUUGCUAGAGAGUUUCAACAGAGGAUUGAGCAUCA
# B4: chr11:43534790:43534791:+_ENSMUSG00000044950_ENSMUST00000129229|mus_mus|FALSE|FALSE (ssRNA)
# RNA: GGGAGUUCUACAGUCCGACGAUCUCUGAUUUUCUCAUGUGUUCUCCAUUCAUUAAACAAGAAAAAUUAAGGGGUUUCAUACUAUGUAUUUAGCAAAGACAAGGAAAUCUGAAAUCUCUGUUAAGAAUUCAUGUUCCAUGCACCCAACAGAGGAUUGAGCAUCA
# B5: chr2:4828950:4828951:+_ENSMUSG00000026662_ENSMUST00000115019|mus_hu|motif|central (ssRNA)
# RNA: GGGAGUUCUACAGUCCGACGAUCUAAAAUCUAGUUUUUCCCGAUAAAUUGUACUUUAGGCAAAACCCUCCCAACGCUUCGGAAAUAAUACUAAAAGGGGCAUCUGAUUAUACAAGAGCAAUUUAAAAAAUUAAAUAUUUAUUUCAACAGAGGAUUGAGCAUCA
# B6: chr11:30747457:30747458:+_ENSMUSG00000040850_ENSMUST00000041231|mus_mus|motif|central (ssRNA)
# RNA: GGGAGUUCUACAGUCCGACGAUCACCCUUAAAGAGGCAGAAACGCCGGGGACUAAACUUAUCUCUUCCUUUUCUGUCUUCGGAAGAUAGAAAUGUGAUUAACUGCUCAACAAACUUAGGAUCAGAAAAACGAUCAUAUAUAAUCAACAGAGGAUUGAGCAUCA
# B7: chr2:4828950:4828951:+_ENSMUSG00000026662_ENSMUST00000115019|mus_hu|FALSE|FALSE (ssRNA)
# RNA: B5 RNA with G80U, G81A
# B8: chr1:39494447:39494448:+_ENSG00000168653_ENST00000372967|hu_mus|hu_hu_hu_mus_False|68_88 (ssRNA)
# RNA: GGGAGUUCUACAGUCCGACGAUCGCACCGAGCGGCGUUCUUAUAGGGCUGUUCACCGCUUAGGAACGUCAACCAUCGGUCCAGGCUGAUGCCCAGCUUUUUCUGUAUGUCAAGGAAAGGCAUGGCUCUGCAGUGCCCUUGUCACAACAGAGGAUUGAGCAUCA
# B9: chr14:76904540:76904541:+_ENSMUSG00000022010_ENSMUST00000022587|mus_hu|motif|central (ssRNA)
# RNA: GGGAGUUCUACAGUCCGACGAUCAAAGAAAUUGAAAAAUGUCUCAGUUGGUAAACUCCUAGAUCCAUCGCCACUGGUCGGCACCAUUGGGAUUUCAUGCAAUUGCAGCCAAAAACACCCUCGUGGAAAAAAAGAGGGAACACCCAACAGAGGAUUGAGCAUCA
# B10: chr10:1038518:1038519:+_ENSG00000107937_ENST00000545048|hu_hu|hu_hu_hu_mus_False|28_58 (ssRNA)
# RNA: GGGAGUUCUACAGUCCGACGAUCCAGUCUGUCAUGGUAAUUCUGUUGAGUAAAUUUGACUUUUCUCAUAUAAAAAUGUCUAAUGCGAUGAAUUUGAUAAUGUUUAUGAAUAACGGUUGGAGUCUUUCGUUGAGUCUUGGAUAACAACAGAGGAUUGAGCAUCA
# B11: chr15:88518400:88518401:-_ENSMUSG00000022387_ENSMUST00000109381|mus_hu|FALSE|FALSE (ssRNA)
# RNA: GGGAGUUCUACAGUCCGACGAUCCCCGUCUUAUUAAAUAAGUGGUACUCUGUGUAAAGAGCAUGAUUUACAAAAUUAUUAAACAUUCAAAAGUCUUUAAGAAAAAGCUACAUAUCAAAGAAAGUGACGCCAGCAGCACGGCCUCAACAGAGGAUUGAGCAUCA
# B12: chr7:90019461:90019462:+_ENSMUSG00000057706_ENSMUST00000082237|mus_mus|FALSE|FALSE (ssRNA)
# RNA: GGGAGUUCUACAGUCCGACGAUCCGUCACAAUCGUGUGAUUAUUAAAAUAAUACAGUGUUCUUUGCCAUAAGGCCAUACUAAAAAUAAAAAGAUUUAACCCAGCUACAAAAAAGUUCACUGAACUUAAAUUAAAAUACUUGUACAACAGAGGAUUGAGCAUCA
# B13: chr6:53132721:53132722:-_ENSG00000012660_ENST00000304434|hu_hu|FALSE|FALSE (ssRNA)
# RNA: GGGAGUUCUACAGUCCGACGAUCUUACCUGUUUGACCACUGCCUCAAAUGUGUGAGAUGUGAUUUUAUGAUAAGCAGUCUAUUAUUUUUAAACAAGAGGUUCUAAACACAUCUUUAGAUUCUAAGCAGAAAGAAAUUACAAGUCAACAGAGGAUUGAGCAUCA
# B14: chr15:88518400:88518401:-_ENSMUSG00000022387_ENSMUST00000109381|mus_mus|FALSE|FALSE (ssRNA)
# RNA: GGGAGUUCUACAGUCCGACGAUCCCCGUCUUAUUAAAUAAGCGGUACUCUGUGUAAAGAGCAUGAUCUACAAAAUUAUUAAACAUUCAAAAGUCUUUAAAAAAAAAAAAAAACCCUACAGAUUAGAAUAAGUGAGGCCUCGGCCAACAGAGGAUUGAGCAUCA
# B15: chr11:120466956:120466957:+_ENSMUSG00000025135_ENSMUST00000093140|mus_mus|FALSE|FALSE (ssRNA)
# RNA: GGGAGUUCUACAGUCCGACGAUCCAAGCAGAGGCCUCCAGCACGGCUCGGAACUGUAAUGAGUUUUACUUAUUGAAUAAAGUGUCAAUGUGAUGGGAAAACAAAACAGUCAGCAAAGCUCCUUUCAACCUUGUCCCAGCCAAACAACAGAGGAUUGAGCAUCA
# B16: chr7:90019461:90019462:+_ENSMUSG00000057706_ENSMUST00000082237|mus_hu|FALSE|FALSE (ssRNA)
# RNA: GGGAGUUCUACAGUCCGACGAUCCGUCACAAUUGUGUGAUUAUUAAAAUAAUACAGUGUUCUUUGCCAUAAGGCCAUACUAAAAUAAAAAGAUUUAACCCAGCUACAAAAAAGUUCACUGAACUUAAAUUAAAAUACUUGUAACAACAGAGGAUUGAGCAUCA
# Target: T1, UNK ZnF1-3 (human, UniProt Q9C0B0 31-174)
# T1 sequence: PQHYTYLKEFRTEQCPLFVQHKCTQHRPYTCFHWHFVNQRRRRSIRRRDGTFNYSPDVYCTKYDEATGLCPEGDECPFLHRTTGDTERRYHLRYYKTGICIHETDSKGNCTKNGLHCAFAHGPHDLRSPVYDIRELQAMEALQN
# Assay: nsRBNS (natural sequence RNA bind-n-seq); RBNS binding buffer (assumed for nsRBNS): 25 mM Tris pH 7.5, 150 mM KCl, 3 mM MgCl2, 0.01% Triton X-100, 500 ug/ml BSA, 20 U/ml SUPERase-In, 4 C; UNK is unkempt and MSI1 is Musashi-1; names of the RNAs are library labels; protein concentration not given here; high values mean tight binding
row,Binder,binding signal [enrichment R]
1,B1,0.614
2,B2,1.41
3,B3,1.05
4,B4,0.874
5,B5,4.08
6,B6,0.632
7,B7,6.73
8,B8,0.613
9,B9,1.75
10,B10,1.2
11,B11,10
12,B12,3.43
13,B13,1.61
14,B14,6.27
15,B15,1.39
16,B16,3.55
